In paper PMC5700166 one finds binding signal data, which are given here for 39 sequences.

The experiment addresses T1, GST-Co-NF-kB (Capsaspora owczarzaki, UniProt F1ARL5 200-546).
T1 sequence: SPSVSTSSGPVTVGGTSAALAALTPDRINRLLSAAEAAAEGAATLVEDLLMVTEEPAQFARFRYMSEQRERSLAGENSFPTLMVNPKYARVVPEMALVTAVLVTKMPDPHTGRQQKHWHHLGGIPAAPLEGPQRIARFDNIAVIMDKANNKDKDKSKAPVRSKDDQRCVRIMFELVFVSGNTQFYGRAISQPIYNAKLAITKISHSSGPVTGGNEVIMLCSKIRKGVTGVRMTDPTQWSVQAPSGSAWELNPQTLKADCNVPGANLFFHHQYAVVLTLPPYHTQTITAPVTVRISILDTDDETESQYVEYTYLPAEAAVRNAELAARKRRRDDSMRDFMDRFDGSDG
Description: protein-binding microarray (PBM); PBM: ~300 nM protein, 6 mM HEPES pH 7.8, 80 mM KCl, 0.5 mM EDTA, 0.5 mM EGTA, 6% glycerol, 35 ng/ul poly-dIdC, 1% milk, 1 h, room temperature; Ap Aiptasia and Nv Nematostella (sea anemones) / Co Capsaspora / Aq Amphimedon (sponge) / Dm Drosophila / Hu human; RHD is the Rel homology domain; high values mean tight binding. The conditions noted are these: dsDNA, one strand shown.
As to “CCGATTAACATCAAAGAATTCCCTGATGTTAATCGGGTCTTGATTCGCTTGACGCTGCTG”, the binding signal worked out at 4.52 z-score. The sequence “CCGATTAACATCAGGGGGTTTAATGATGTTAATCGGGTCTTGATTCGCTTGACGCTGCTG” yielded a binding signal of 2.64 z-score. The value for “CCGATTAACATCAAATTCCCCCCTGATGTTAATCGGGTCTTGATTCGCTTGACGCTGCTG” was 10.1 z-score; that for “CCGATTAACATCACGAATCCCCCTGATGTTAATCGGGTCTTGATTCGCTTGACGCTGCTG” was 5.16 z-score; that for “CCGATTAACATCACGGGGAATCCTGATGTTAATCGGGTCTTGATTCGCTTGACGCTGCTG” was 8.28 z-score. On to “CCGATTAACATCAGGGAAAATAATGATGTTAATCGGGTCTTGATTCGCTTGACGCTGCTG”, for which the binding signal turned out to be 5.52 z-score. Sequence “CCGATTAACATCAGGGGACTTTATGATGTTAATCGGGTCTTGATTCGCTTGACGCTGCTG” gave a binding signal of 3.64 z-score. The value for “CCGATTAACATCACATTCCCCCCTGATGTTAATCGGGTCTTGATTCGCTTGACGCTGCTG” was 8.44 z-score; that for “CCGATTAACATCAACAAACCCCCTGATGTTAATCGGGTCTTGATTCGCTTGACGCTGCTG” was 2.52 z-score. Turning to “CCGATTAACATCAGGAAACCCCATGATGTTAATCGGGTCTTGATTCGCTTGACGCTGCTG”, the binding signal is 1.76 z-score. Take “CCGATTAACATCAAATTCCCCCTTGATGTTAATCGGGTCTTGATTCGCTTGACGCTGCTG”: the binding signal was 8.93 z-score. With “CCGATTAACATCAAAATTTCCCATGATGTTAATCGGGTCTTGATTCGCTTGACGCTGCTG”, the binding signal is 5.2 z-score. For the sequence “CCGATTAACATCAGGCAACCCCCTGATGTTAATCGGGTCTTGATTCGCTTGACGCTGCTG”, the binding signal turned out to be 2.03 z-score.

Take “CCGATTAACATCAAGGGTGGGAATGATGTTAATCGGGTCTTGATTCGCTTGACGCTGCTG”: the binding signal worked out at 2.88 z-score.

Turning to “CCGATTAACATCAGGGGAACAACTGATGTTAATCGGGTCTTGATTCGCTTGACGCTGCTG”, the binding signal is 5.75 z-score. In the case of “CCGATTAACATCACCGTTCCCCCTGATGTTAATCGGGTCTTGATTCGCTTGACGCTGCTG”, the binding signal came to 6.76 z-score. “CCGATTAACATCAAAACATTCCCTGATGTTAATCGGGTCTTGATTCGCTTGACGCTGCTG” gave a binding signal of 4.18 z-score. “CCGATTAACATCAGGGATTTTACTGATGTTAATCGGGTCTTGATTCGCTTGACGCTGCTG” came in with a binding signal of 2.36 z-score. As for “CCGATTAACATCACGGGAGTCCCTGATGTTAATCGGGTCTTGATTCGCTTGACGCTGCTG”, the binding signal was 1.57 z-score. “CCGATTAACATCAAAATCCCCCATGATGTTAATCGGGTCTTGATTCGCTTGACGCTGCTG” had a binding signal of 6.67 z-score.

Sequence “CCGATTAACATCAAGGGAAATCCTGATGTTAATCGGGTCTTGATTCGCTTGACGCTGCTG” displayed a binding signal of 3.33 z-score. Sequence “CCGATTAACATCAGGGTAAACCCTGATGTTAATCGGGTCTTGATTCGCTTGACGCTGCTG” had a binding signal of 2.45 z-score. For “CCGATTAACATCAATCTTTCCCCTGATGTTAATCGGGTCTTGATTCGCTTGACGCTGCTG”, the binding signal was determined as 8.32 z-score. In the case of “CCGATTAACATCACGAATTTCCCTGATGTTAATCGGGTCTTGATTCGCTTGACGCTGCTG”, the binding signal stood at 4.33 z-score.

Turning to “CCGATTAACATCAGGACCTCCCCTGATGTTAATCGGGTCTTGATTCGCTTGACGCTGCTG”, the binding signal was 2.53 z-score. The value for “CCGATTAACATCAGGGGATTTAATGATGTTAATCGGGTCTTGATTCGCTTGACGCTGCTG” was 3.58 z-score; that for “CCGATTAACATCAAATTTCCCGTTGATGTTAATCGGGTCTTGATTCGCTTGACGCTGCTG” was 4.13 z-score. Consider “CCGATTAACATCATGGGGAAAAATGATGTTAATCGGGTCTTGATTCGCTTGACGCTGCTG”, for which the binding signal was determined as 9.78 z-score. The value for “CCGATTAACATCAAAACCCCCCATGATGTTAATCGGGTCTTGATTCGCTTGACGCTGCTG” was 4.66 z-score; that for “CCGATTAACATCAAAGAAACCCCTGATGTTAATCGGGTCTTGATTCGCTTGACGCTGCTG” was 1.95 z-score. “CCGATTAACATCACGTACTTCCCTGATGTTAATCGGGTCTTGATTCGCTTGACGCTGCTG” registered a binding signal of 1.1 z-score. “CCGATTAACATCAGGATTACCCCTGATGTTAATCGGGTCTTGATTCGCTTGACGCTGCTG” gave a binding signal of 3.97 z-score.

As for “CCGATTAACATCAACGAATTCCCTGATGTTAATCGGGTCTTGATTCGCTTGACGCTGCTG”, the binding signal was determined as 2.64 z-score. The sequence “CCGATTAACATCAGGGGGAGGAATGATGTTAATCGGGTCTTGATTCGCTTGACGCTGCTG” showed a binding signal of 7.99 z-score.

“CCGATTAACATCAGGGGTAAATATGATGTTAATCGGGTCTTGATTCGCTTGACGCTGCTG” gave a binding signal of 7.48 z-score. To “CCGATTAACATCAGGGAAGAACCTGATGTTAATCGGGTCTTGATTCGCTTGACGCTGCTG” belongs 1.42 z-score. Turning to “CCGATTAACATCAAAATTACCCATGATGTTAATCGGGTCTTGATTCGCTTGACGCTGCTG”, the binding signal came to 2.84 z-score. “CCGATTAACATCAAATTCCCCCGTGATGTTAATCGGGTCTTGATTCGCTTGACGCTGCTG” showed a binding signal of 11 z-score. For the sequence “CCGATTAACATCAGGGGGATTACTGATGTTAATCGGGTCTTGATTCGCTTGACGCTGCTG”, the binding signal was found to be 5.85 z-score.
